# Experimental data published in PubChem BioAssay (NCI).
# About 79,000 compounds went through this panel and 15% of them were active in at least one assay; those are over-represented in the sample as a whole. The source made the active and inactive calls. Rule as the data show it: active = growth inhibition above about 70%; inactive = the rest.
# Assay: NCI Yeast Anticancer Drug Screen. Data for the rad50 strain (AID 155);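 also: 0% = growth of vehicle-only cultures of the same strain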
# Settings: S. cerevisiae rad50 strain growth inhibition; at 50.0 µM; hits give high values
# In short: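 Readout: growth inhibition relative to vehicle-treated cultures. Compound exposure was carried out in a genetically defined yeast strain deficient in DNA damage repair.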
row,Compound,growth inhibition
1,O=C(Nc1ccc(Cl)cc1)NS(=O)(=O)c1c(-c2ccccc2)oc2ccccc2c1=O,92.3% (active)
2,Cc1cc(CN(Cc2ccccc2)Cc2nc3ccccc3[nH]2)c(O)c(CN(Cc2nc3ccccc3[nH]2)Cc2nc3ccccc3[nH]2)c1,73% (active)
3,COC1=CC2=CCC3C(CCC4(C)C(C(C)=O)CCC34)C2(C)CC1 (stereo not drawn),42.5% (inactive)
4,OC(C1CCCCN1)C1CC(c2ccccc2)Nc2c(Cl)cc(Cl)cc21 (stereo not drawn),99.4% (active)
5,CN(C)C1=C(Cl)C(=O)c2ccccc2C1=O,47.7% (inactive)
6,CCCCCNC(=O)C1C(=O)N(CCCCC)C(=O)/C1=N\N (stereo not drawn),-5% (inactive)
7,O=C(Nc1ccc(Cl)cc1)OCCOCCOC(=O)Nc1ccc(Cl)cc1,95.8% (active)
8,CCCC(CC)c1c(O)c(O)c(C(CC)CCC)c(C(CC)CCC)c1C(CC)CCC (stereo not drawn),95.5% (active)
9,Cc1ccc(NC(=S)SCc2ccc3c(c2)OCO3)cc1Cl,98.9% (active)
10,CN(C)CCCNc1ccc(O)c2c1C(=O)c1ccccc1C2=O,89.9% (active)
11,CC1=C(C(=O)Nc2ccc(Cl)c(Cl)c2)C(c2ccco2)C(C(=O)Nc2ccc(Cl)c(Cl)c2)=C(C)N1,88.7% (active)
12,Cc1ccccc1NC(=O)CSC(N)=O,82.1% (active)
13,Cc1[nH]c2ccccc2c1C(C)CC(O)c1ccccc1 (stereo not drawn),95% (active)
14,Cn1c(=O)ccc2cc(C(=O)c3ccccc3)ccc21,30.2% (inactive)
15,c1ccc2c(c1)N=c1ccccc1=P21c2ccccc2Nc2ccccc21,87.3% (active)
16,Nc1[nH]cnc(=S)c1NC=O,13.9% (inactive)
17,COC(=O)CCC(=O)c1ccc2c(c1)CC1(Cc3ccccc3C1)C2,14.4% (inactive)
18,CCC[CH2][Sn]([CH2]CCC)([O]C(=O)c1cc(F)cc(F)c1)[O][Sn]([CH2]CCC)([CH2]CCC)[O]C(=O)c1cc(F)cc(F)c1,83% (active)
19,CCOC(=O)CSC(=S)Nc1ccc(Cl)cc1,88.9% (active)
20,CC1(C)CC(=O)C(C(c2ccc3c(c2)OCO3)N2CCOCC2)C(=O)C1 (stereo not drawn),99.2% (active)
21,COC(=O)c1c(C)cccc1C(=O)c1c(C)cc(C)cc1C,73.1% (active)
22,C=C1C(=O)OC2CC3(C)CC(O)C(O)C(=C)C3CC12 (stereo not drawn),91.2% (active)
23,CCOC(=O)C1=C(N)N(S(=O)(=O)c2ccc(C)cc2)CCC(C(=O)OC)=C1,30.4% (inactive)
